Screening data from PubChem.
This is a sample that favours compounds with a hit; in the whole collection about 7.4% have one here.
ELG1 genotoxic: qHTS screen for small molecules that induce genotoxicity in human embryonic kidney (HEK293T) cells expressing luciferase-tagged ELG1; 330,000 compounds, 1.3% hits; HEK293T ELG1-luciferase reporter, luminescence, 16 h; Potency, µM (highest dose often 46 µM), without a hit: at the top dose activity change, positive = activation, actives largely listed as activators; note: % of control where 0% means no effect; nearly all actives have a fitted effect of over 60% in size
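Genotoxic stress is detected as increased luminescence from luciferase-tagged ELG1 in HEK293T cells, measured with ONE-Glo after a 16 hr treatment at 37 °C.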
NPC1 promoter act: qHTS Assay for NPC1 Promoter Activators; Huh7 NPC1 promoter luciferase reporter, 24 h; Potency, µM (doses to about 9.22 µM), for the others: top-dose activation, actives largely listed as activators; 320,000 compounds, 2.4% hits; AID 485313, 2010; note: % of control where 0% means no effect; nearly all actives have a fitted effect of over 60% in size
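Stable NPC1-promoter luciferase Huh7 line; cpd (DMSO) 24 h, 37 °C, 5% CO2; Amplite luciferase reagent 10 min RT; luminescence readout. qHTS format.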
Rab9 promoter act: qHTS Assay for Rab9 Promoter Activators | Huh7 Rab9 promoter-luciferase reporter, luminescence, 24 h | Potency, µM (series often up to 9.22 µM), for inactives: at the highest dose activation, negative = inhibition, hits mostly activators | 320,000 compounds, 2.8% hits | AID 485297, 2010; note: % of control where 0% means no effect; nearly all actives have a fitted effect of over 60% in size
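Stable Rab9-luc Huh7, 1500 cells/well, 2 h settle; cmpd in DMSO, 24 h, 37 °C/5% CO2; luciferase reagent 10 min RT; luminescence.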
FLuc counter: qHTS profiling assay for firefly luciferase inhibitor/activator using purifed enzyme and Km concentrations of substrates (counterscreen for miR-21 project); AID 588342, 2011; purified FLuc, Km substrates, luminescence inhibition; Luciferin 4-monooxygenase (Photinus pyralis), P08659; 360,000 compounds, 6.9% hits; Potency, µM (highest dose often 57.5 µM), without a hit: at the top dose activity change, negative = inhibition, hits mostly inhibitors;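 note: plate controls were vehicle for no effect and reference inhibitor for full effect; nearly all actives have a fitted effect of over 55% in size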
Target sequence (P08659 whole entry, looked up): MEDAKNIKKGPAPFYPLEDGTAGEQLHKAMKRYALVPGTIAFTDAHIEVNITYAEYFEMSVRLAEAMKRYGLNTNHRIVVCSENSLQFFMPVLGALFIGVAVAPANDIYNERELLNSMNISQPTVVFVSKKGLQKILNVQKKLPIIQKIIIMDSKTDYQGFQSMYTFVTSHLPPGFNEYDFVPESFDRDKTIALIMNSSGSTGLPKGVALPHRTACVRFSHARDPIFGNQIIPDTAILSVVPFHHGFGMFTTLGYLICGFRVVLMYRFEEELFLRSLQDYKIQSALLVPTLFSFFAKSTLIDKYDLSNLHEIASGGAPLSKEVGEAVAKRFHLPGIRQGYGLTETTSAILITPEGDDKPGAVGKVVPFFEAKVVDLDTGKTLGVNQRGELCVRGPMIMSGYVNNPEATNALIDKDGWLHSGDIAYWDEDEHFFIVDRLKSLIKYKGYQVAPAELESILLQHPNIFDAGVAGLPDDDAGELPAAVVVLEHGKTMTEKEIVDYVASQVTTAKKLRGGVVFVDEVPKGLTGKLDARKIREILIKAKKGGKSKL
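Purified P. pyralis luciferase (10nM final) with 10uM D-luciferin and 10uM ATP (Km levels) in 50mM Tris acetate pH 7.5, 10mM Mg acetate, 0.01% Tween-20, 0.05% BSA; qHTS 6-point titration, ~60 µM downward; luminescence read.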
SMN2 splice up: qHTS Assay for Enhancers of SMN2 Splice Variant Expression. 210,000 compounds, 2.8% hits. AID 1458, 2008. Potency, µM (top dose mostly 46.1 µM), without a hit: top-dose activity change, positive = activation, most hits filed as activators. HEK293 SMN2-luciferase splicing reporter, luminescence, 30-36 h; note: % of control where 0% means no effect; nearly all actives have a fitted effect of over 55% in size
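HEK293 cells carry an SMN2 minigene-luciferase reporter in which exon 7 inclusion puts luciferase in frame. Cells were seeded at 2000 cells/well, attached for 10-12 hours, then exposed to compounds for 30-36 hours at 37C before ONE-Glo luminescence.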
* hit, by the source's call; u = inconclusive; x = no result given; [ ] = remark or other dose. Calls come from the whole dose curve; as a rule, active = well fitted curve in the direction sought with a large enough effect; inconclusive = small, poorly fitted or top-dose-only effect, or another doubt; inactive = no such curve, though single readings can be large; an effect the other way counts as inactive or inconclusive. Potency is the fitted concentration of half-maximal effect.

SMILES	ELG1 genotoxic	NPC1 promoter act	Rab9 promoter act	FLuc counter	SMN2 splice up
CC1CN(S(=O)(=O)c2ccccc2)C(C)N1C(=O)N1CCOCC1 (centres undefined)	0.6%	1.2%	2.0%	0.1%	x
Cc1ccc(NC(=O)CN(C)C(=O)/C=C/c2cccs2)cc1	5.6%	-0.7%	-5.1%	-2.6%	20.2%
CCOc1ccc(/C=C/C(=O)c2c(O)cc(C)oc2=O)cc1	15.6%	u	u	6.75µM*	x
O=C(Nc1cccs1)NC1CCCC1	16.9%	21.6%	9.5%	-17.3%	-5.5%
CCCCc1ccc(CC(=O)Nc2cc(S(=O)(=O)N3CCOCC3)ccc2O)cc1	1.1%	0.5%	1.2%	-8.9%	x
Cc1cc(C)n(C(N)=NC(=O)c2ccc([N+](=O)[O-])cc2)n1	u	2.82µM*	2.51µM*	u	x
COCc1cc(C)nc2sc(C(=O)Nc3ccccc3Br)c(N)c12	6.6%	15.3%	21.2%	8.49µM*	x
Cc1cc(OCC(=O)Nc2nccs2)c2c(C)cc(=O)oc2c1	1.9%	1.0%	-1.7%	-3.9%	x
Cc1ccccc1OCCC(=O)Nc1ccc(Cl)cc1F	-1.1%	-2.6%	-2.0%	-7.4%	-2.0%
O=[N+]([O-])c1ccc(N/N=C/c2ccccc2O)cc1	u	-7.4%	19.7%	15.1µM*	x
COc1ccc(-c2csc(Nc3ccccc3)n2)cc1	2.06µM*	2.24µM*	1µM*	3.01µM*	3.98µM*
CCCNC(=O)c1cccc(COc2ccccc2OC)c1	u	1.41µM*	3.55µM*	5.36µM*	14.1µM*
CC(C)Cc1cc(C(=O)Nc2ccc(Br)cc2)no1	u	u	u	2.69µM*	x
Cc1ccn2cc(-c3cnoc3C)nc2c1	u	28.0%	u	u	2.3%
CC12CCC(C(=O)Nc3nc4ccc(Br)cc4s3)(OC1=O)C2(C)C (centres undefined)	13.9%	u	u	19µM*	u
OCCNc1c2ccccc2nc2ccccc12	-6.6%	-28.9%	-37.4%	-0.4%	x
NNC(=O)COc1cccc2cccnc12	-1.6%	-2.2%	1.5%	-5.0%	1.9%
Cc1ccccc1NC(=O)c1ccc2c(c1)OCCO2	u	u	u	1.2%[2.3 µM]	u
O=C(O)c1ccc(/C=N/Nc2ccc(F)cc2F)cc1	u	0.316µM*	0.112µM*	0.536µM*	1.78µM*
Cc1ccc(C(=O)NNC(=O)c2ccccc2)cc1S(=O)(=O)N1CCCCC1	2.8%	0.5%	-5.1%	21.3µM*	x
Cc1ccc2nc3c(c(N)c2c1)CCN3c1ccccc1	-0.3%	16.7%	1.8%	19µM*	-47.5%
Cc1ccc(C)c(N2C(=N)S/C(=C\c3ccc(-c4ccccc4C(=O)O)o3)C2=O)c1	1.9%	1.7%	-1.6%	u	12.0%
CCOC(=O)c1cnc(N2CCN(c3cccc(C)c3C)CC2)c2ccccc12	x	x	x	-1.6%	x
COC(=O)c1cnc(SCC(=O)c2ccccc2)n1C	u	1µM*	1.12µM*	3.38µM*	x
CN1CCN(C(=O)c2cc(-c3cccc(Cl)c3)on2)CC1	11.1%	u	6.31µM*	u	x
SMILES	ELG1 genotoxic	NPC1 promoter act	Rab9 promoter act	FLuc counter	SMN2 splice up
COc1ccc2nc(NC(=O)c3nc(SCc4ccccc4F)ncc3Cl)sc2c1	x	x	x	3.1%	8.7%
CC(C)Cc1cc(C(=O)Nc2cc(Cl)ccc2Cl)no1	29.8%	16.3%	20.5%	u	5.6%
C[C@]12CCC(O)CC1=CCC1C2CC[C@]2(C)/C(=N\NC(N)=S)CCC12 (some centres undefined)	-0.3%	-5.3%	-1.8%	1.6%	x
CC(C)c1ccc(-c2csc3ncnc(N4CCN(C)CC4)c23)cc1	-13.3%	3.9%	-1.4%	0.5%	x
CCn1c(CCc2ccccc2)nc2ccccc21	4.3%	15.4%	15.3%	16.9µM*	x
O=C(N/N=C/c1ccc2c(c1)OCO2)c1cccc(NC(=O)c2ccccc2Cl)c1	u	-12.5%	24.7%	2.69µM*	x
CC(C)Cn1cc(C(=O)N2CCN(c3cccc(Cl)c3)CC2)c2c3ccccc3n(C)c2c1=O	x	x	x	-1.4%	-36.7%
COc1cccc(CNC(=O)CSC2=Nc3ccccc3C3=NC(C)C(=O)N23)c1OC (centres undefined)	x	x	x	-1.2%	x
CCCN(CC(=O)Nc1ccccc1OC)C(=O)Cc1ccc2c(c1)CCC2	-1.9%	-1.0%	-5.5%	1.4%	x
Cc1noc(C)c1COc1ccc(C(=O)OCC(=O)NCCN2C(=O)CSC2=O)cc1	3.6%	0.8%	-1.6%	0.1%	9.8%
O=C(Nc1ccc2c(c1)CCC2)c1cccs1	u	2µM*	1.58µM*	6.75µM*	x
Cc1ccc(S(=O)(=O)C2(C(=O)N3CCN(c4cc(C)ccc4C)CC3)CC2)cc1	-10.8%	-8.0%	-1.6%	0.0%	-36.4%
Nc1c(Cl)ncnc1N/N=C/c1ccccn1	4.11µM*	-0.4%	0.6%	u	-81.4%
O=C(/C=C/c1ccccc1)Nc1sc2c(c1C(=O)O)CCC2	-0.5%	u	u	16.9µM*	x
Cc1ccc(-n2c(C)cc(C(=O)C(=O)Nc3ccccc3)c2C)c(C)c1	x	x	x	5.1%	x
CC(NC(=O)Nc1ccc(Cl)cc1)c1ccc2c(c1)OCO2 (centres undefined)	-5.0%	-4.0%	3.8%	-0.6%	x
COc1cccc(CSc2nc3n(n2)C(c2cccs2)C(C(=O)Nc2ccccc2C)=C(C)N3)c1 (centres undefined)	x	x	x	-6.7%	x
Cc1ccnc(NC(=O)c2cccc(NC(=O)Cc3ccccc3)c2)c1	8.0%	-0.5%	-2.3%	u	x
CC(=O)N1CCN(c2ncnc3ccccc23)CC1	-14.5%	1.7%	5.8%	4.7%	x
CCC(C)(C)c1ccc(OC(=O)c2cccnc2Cl)cc1	u	-1.3%	5.8%	4.78µM*	x
CCOc1cc(C(=O)CCC(=O)OCC(=O)Nc2ccc(C)c(S(=O)(=O)N(C)C)c2)ccc1O	13.6%	5.4%	0.1%	19µM*	-6.5%
CCCCNc1c(-c2ccc(-c3ccc(C(C)=O)cc3)c(OC)c2)nc2cnccn12	-29.8%	-0.1%	-6.8%	-14.0%	x
O=C(Cc1ccccc1F)NNC(=O)c1ccncc1	4.3%	-3.3%	0.0%	1.8%	x
CCCOC(=O)c1ccc(NC(=O)Cc2csc(C)n2)cc1	x	x	x	1.0%	x
COc1cccc(NC(=O)CCNC(=O)c2ccccc2Cl)c1	2.3%	-1.4%	-2.3%	5.2%	-22.0%
Clc1ccc(N=NN2CCOCC2)cc1	u	18.5%	20.6%	16.9µM*	x
Cc1ccc(N=C2NC(=O)/C(=C\c3cccs3)S2)cc1C	14.4%	13.1%	23.1%	u	3.55µM*
Cc1cc(=O)oc2cc(OCCc3ccccc3)ccc12	u	14.4%	u	12µM*	x
